Compound activity as filed in PubChem BioAssay.
An excerpt weighted towards active compounds, which were near 7.3% of everything screened.
FMDV antiviral – foot and mouth disease virus antiviral activity; FMDV antiviral cell-based qHTS; Potency, µM (series often up to 57.9 µM), for inactives: top-dose activity change, negative = inhibition, actives largely listed as inhibitors; actives 1.2% (n = 410,000); AID 1159524; calls by dose curve; tested in HEK293T cells; further: read-out not given here; potency means the concentration at half of the fitted maximal effect; nearly all actives have a fitted effect of over 45% in size
HCMV inh – inhibitors of human cytomegalovirus; HFF cells, HCMV-luciferase reporter, 72 h; hits give low values; activity change, negative = inhibition, % at 57.5 µM; actives 4.5% (n = 410,000); AID 1259415; in the data active means activity change below about -60%; inconclusive means no clear call, values can overlap the other calls; inactive means above about -39%
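HFF cells seeded 16 h at 37C, treated with compounds, infected with luciferase-reporter HCMV at MOI 1 PFU/cell; luciferase read at 72 h post infection, normalized to buffer-only and Salinomycin controls.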
AmpC no deterg – AmpC beta-lactamase inhibition without detergent. AmpC nitrocefin hydrolysis, absorbance 480 nm, 0.0001% Triton. Potency, µM (highest dose often 57.1 µM), without a hit: at the top dose activity change, negative = inhibition, usual class: inhibitors. actives 0.52% (n = 330,000);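 further: potency means the concentration at half of the fitted maximal effect; plate controls were no compound for no effect and no enzyme for full effect; nearly all actives have a fitted effect of over 20% in size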
Target sequence (P00811 whole entry, looked up): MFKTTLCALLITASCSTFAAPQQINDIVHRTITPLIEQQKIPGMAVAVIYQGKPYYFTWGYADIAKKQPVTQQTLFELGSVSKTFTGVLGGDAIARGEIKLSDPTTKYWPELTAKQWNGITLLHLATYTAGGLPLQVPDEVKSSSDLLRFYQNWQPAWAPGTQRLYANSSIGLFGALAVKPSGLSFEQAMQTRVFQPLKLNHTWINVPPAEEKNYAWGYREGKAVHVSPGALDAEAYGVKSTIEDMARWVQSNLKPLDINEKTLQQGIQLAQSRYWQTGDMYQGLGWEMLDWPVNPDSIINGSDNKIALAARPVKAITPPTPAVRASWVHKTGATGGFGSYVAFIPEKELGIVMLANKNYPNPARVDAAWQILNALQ
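20 mM phosphate pH 7.0 + 0.01% (detergent screen) or 0.0001% Triton X-100; 5.3 nM AmpC reagent; cpd preinc 15 min RT; nitrocefin (800 uM stock) to start; A480 q20 s × 4 min; Activity was normalised to no-enzyme and no-compound control wells.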
HCV inhibitor – HCV inhibition | Huh7.5.1 HCVcc-Cre infection, luciferase reporter, 44 h | Potency, µM (top dose mostly 41.8 µM), for inactives: at the highest dose activity change, negative = inhibition, usual class: inhibitors | actives 3.4% (n = 340,000) | AID 651820; further: potency means the concentration at half of the fitted maximal effect
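Luciferase read-out (15 sec integration) after a 15 min room-temperature substrate step quantifies HCVcc-Cre infection. Cells, 1,000 per well, had compound added 4 h post-plating, then virus at ~0.5 moi, and were cultured 44 h.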
AmpC detergent – inhibitors of E. coli AmpC beta-lactamase with detergent; P00811; Potency, µM (titrated, usually from 114 µM), for the others: at the highest dose activity change, negative = inhibition, usual class: inhibitors; actives 0.041% (n = 370,000); AmpC hydrolysis of nitrocefin, absorbance 480 nm, 0.01% Triton;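 further: potency means the concentration at half of the fitted maximal effect; 0% = no-compound wells and -100% = no-enzyme wells; nearly all actives have a fitted effect of over 25% in size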
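20 mM phosphate pH 7.0 + 0.01% (detergent screen) or 0.0001% Triton X-100; 5.3 nM AmpC reagent; cpd preinc 15 min RT; nitrocefin (800 uM stock) to start; A480 q20 s × 4 min; Activity was normalised to no-enzyme and no-compound control wells.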
The depositor's hits bear a star; u = inconclusive; x = no result shown; ! = not confirmed by another sample; [ ] = remark or other dose. Unless noted, the call rests on the fitted dose curve; in most records, active means well fitted curve in the direction sought with a large enough effect; inconclusive means small, poorly fitted or top-dose-only effect, or another doubt; inactive means no such curve, though single readings can be large; an effect the other way counts as inactive or inconclusive. Unless noted, on the % scale 0 is the no-effect control and ±100 the full control effect.

SMILES	FMDV antiviral	HCMV inh	AmpC no deterg	HCV inhibitor	AmpC detergent
CCSC(SCC)[C@H](O)[C@@H](O)[C@H](O)[C@H](O)CO	-16.6%	-64.6*	-13.6%	0.1%[8.37 µM]	u
COc1ccc(C2=NC(C)(C)Cc3cc(OC)c(OC)cc32)cc1OC	-10.2%	-0.9	-8.2%	-2.6%	-5.8%
Cc1nc(-c2cc(C#N)c(Sc3ccc(Cl)cc3Cl)nc2C)cs1	-12.3%	61.6	-5.8%	-12.4%	-2.9%
COC(=O)c1ccc(-n2c(C)cc(C(=O)COC(=O)CNS(=O)(=O)c3ccc(C)cc3)c2C)cc1	-9.9%	-0.5	-40.1%	26.2%	u
Cc1cccc(C(=O)N2CCCC(N3CCN(c4cccc(Cl)c4)CC3)C2)n1 (stereo not drawn)	-8.4%	56.8	82.0%	-19.7%	1.9%
O=C(NCCn1cc(SCC(=O)N2CCOCC2)c2ccccc21)c1ccccc1	-19.7%	10.2	0.2%	-18.2%	-10.9%
CC(C)CNc1nc(Br)cnc1N	x	38.9	x	x	x
COc1cc(CCN=Cc2cccc(OC)c2O)c([N+](=O)[O-])cc1OC	x	8.9	x	x	x
COc1cc(/C=C2\SC(=O)NC2=O)ccc1Oc1ccc([N+](=O)[O-])cn1	-17.8%	-60.2*	-46.1%	6.3%	-1.9%
COc1ccc(/C=C/C(=O)c2ccc(NC3=NCCCS3)cc2)cc1OC	15.8µM*	86.6	12.7%	u	-7.7%
O=C(N/N=C/C=C\c1ccccc1[N+](=O)[O-])c1cc(-c2ccc3ccccc3c2)n[nH]1	10.7%	u	10µM*	u	-9.0%
O=C(Cn1cc(/C=C\[N+](=O)[O-])c2ccccc21)Nc1ccccc1	12.6µM*	u	-38.1%	u	0.6%
OCCNc1c2ccccc2nc2c(F)c(F)c(F)c(F)c12	22.4µM*	-23.4	-18.4%	u	-3.0%
C=CCn1c(SCc2nc3scc(-c4ccccc4)c3c(=O)[nH]2)nnc1-c1ccccc1F	28.2µM*	-15.4	-11.0%	-17.9%	-7.2%
c1ccc(CCNc2c3c(nc4ncnn24)CCC3)cc1	u	-39.0	-22.2%	x	-2.8%
CC1(C)N=C(SCC(=O)Nc2ccc(Cl)cc2)C(c2ccccc2)=N1	-6.7%	-80.3*	65.7%	u	u
CCCN(CCC)C(=O)Cn1c(=O)n(CCCCC(=O)NC2CCCC2)c(=O)c2ccccc21	16.8%	-8.9	0.316µM*	1.4%	-1.2%
CCOC(=O)C1(CC2CC2)CCN(Cc2ccc(O)c(Cl)c2)CC1	x	x	-42.5%	x	5.0%
CC(=O)Nc1ccc(NC(=O)C(C)OC(=O)[C@@H]2CCCN2C(=O)c2cccs2)cc1 (stereo partly drawn)	6.5%	-3.1	-9.3%	-5.9%	x
CCOc1ccc(S(=O)(=O)c2cn(CC)c3ccc(F)cc3c2=O)cc1	35.5%	3.7	x	x	-8.8%
CCOC(=O)c1cc(-c2ccccc2)n(CCC(=O)Nc2ccc(Cl)c(C(F)(F)F)c2)c1C	39.8µM*	0.0	x	x	8.5%
COc1ccccc1CNS(=O)(=O)c1ccc2c(c1)CC(C)N2C(=O)C1CC1 (stereo not drawn)	-8.6%	u	-18.2%	u	-2.6%
CCOC(=O)c1ccccc1NC(=O)c1c(C)oc2ncnc(N3CCOCC3)c12	-25.4%	8.1	x	x	-0.6%
COc1ccc2[nH]c3c(c2c1)CCN1C(=O)C(CC(=O)NCc2ccco2)C[C@H](C(=O)N2CCCCC2)[C@@]31CCc1ccccc1 (stereo partly drawn)	-3.7%	-33.6	-1.1%	0.562µM*	x
O=C(CCN1C(=O)/C(=C/c2ccccc2Cl)SC1=S)N1CCOCC1	-6.5%	-37.6	-9.7%	5.62µM*	11.0%
Cc1cc(Cl)ccc1OCC(=O)NCC1Cc2cc(-c3cnccn3)ccc2O1 (stereo not drawn)	-13.9%	x	x	x	x
CN1CCN(c2nc(N3CCN(c4ccccc4)CC3)ncc2F)CC1	x	-28.9	11.7%	6.31µM*	-2.4%
c1ccc(Nc2ccc(NCCc3c[nH]c4ccccc34)cc2)cc1	x	25.2	x	x	x
Cc1ccc(NC(=O)c2ccc(N(Cc3ccccc3)S(C)(=O)=O)cc2)cc1	4.8%	20.6	x	x	-0.4%
